Drawing on PubChem BioAssay (Tox21), this text covers Potency and cytotoxicity for 40 compounds.

Calls of active or inactive are those of the source. A call without a number means that no potency is given here. Calls follow the shape of the dose curve; as a rule, active = well fitted activation curve with a large enough effect in the repeat runs; inconclusive = weak or mixed curves; inactive = flat fitted curve, though single readings scatter.

The nature of this experiment: A CellTox Green Cytotoxicity Assay to monitor cytotoxicity in HepG2 cells - 0 hour (AID 1224882). Also: nearly all actives have a fitted effect of over 35% in size. The conditions noted are these: CellTox Green fluorescence; series mostly up to 76.8 µM. An excerpt:
National Center for Advancing Translational Sciences [NCATS]
NIH Chemical Genomics Center [NCGC]
U.S. Environmental Protection Agency [EPA]
National Institutes of Environmental Health Sciences [NIEHS]
National Toxicology Program [NTP]
Cell-based models are critical for drug discovery. Determining the natural cytotoxic effects resulting from test compounds is an essential research activity. A CellTox Green Cytotoxicity Assay to monitor cytotoxicity in real time of continues cell culture during 40 hours of the compound treatment was used to screen Tox21 10K library compounds in HepG2 cells. CellTox Green Cytotoxicity Assay is a nonlytic, homogeneous, biofluorescent method to measure cytotoxicity in cell culture after experimental manipulation. The assay system uses a proprietary asymmetric cyanine dye that is excluded from viable cells but preferentially stains the dead cell's DNA. […] Viable cells produce no appreciable increases in fluorescence. Therefore, the fluorescence signal produced by the binding interaction with dead cell DNA is proportional to cytotoxicity.
The mixture of HepG2 cell suspension and reagents were dispensed at 600cells/6 ul/well in 1536-well tissue culture treated black solid bottom plates using a Multidrop dispenser. After the assay plates were incubated at a 37 C/5% CO2 incubator for 5 hours, 23 nL of compounds dissolved in DMSO, positive and negative controls was transferred to the assay plate by a pintool work station. The plates were incubated at 37 C for 40 hours. The fluorescence intensity were measured at 0h, 8h, 16h, 24h, 32h and 40h time points using ViewLux plate reader during compound treatment.
In the case of `O=C1CCCCCCCCCCCC(=O)OCCO1`, the Potency entry is “inactive”.
For the compound `CC1(c2ccccc2)OC(C(=O)O)=CC1=O` (stereo not given), the Potency entry was “inactive”.
Same read-out and setting: then `C/C=C/C=C/CO`, with “inactive”.
The same measure, in the same setting: with `C=C(C)C(=O)OCCOCC` the entry was “inactive”.
Still for that read-out and setting: with `CCCCCCCCO[C@@H]1O[C@H](CO)[C@@H](O)[C@H](O)[C@H]1O` the entry was “inactive”; with `c1ccc(C(O[C@H]2CCCN(CCc3ccc4c(c3)OCO4)C2)c2ccccc2)cc1`, “inactive”.
Consider `CC(C)(C)OCC1CO1` (stereo not given), for which the Potency result is “inactive”.
Same read-out and setting: then `CCc1c(C(=O)NN2CCCCC2)nn(-c2ccc(Cl)cc2Cl)c1-c1ccc(Br)cc1`, with “inactive”; and `COC(C)OC`, with “inactive”; and `COS(=O)(=O)C(F)(F)F`, with “inactive”.
The same measure, in the same setting: then `CC[N+]1(CC)CCC(=C(c2ccccc2)c2ccccc2)C1C` (stereo not given), with “inactive”; and `C=C1C(=C/C=C2\CCC[C@]3(C)[C@@H]([C@H](C)/C=C/[C@@H](O)C4CC4)CC[C@@H]23)C[C@@H](O)C[C@@H]1O`, with “inactive”; and `CCN(CC)CCNc1ccc(CNC=O)c2sc3ccc(OC)cc3c(=O)c12`, with “inactive”.
For the compound `ClCCOCCOCCCl`, the Potency entry is “inactive”.
Still for that read-out and setting: with `CCCCC` the entry was “inactive”; with `COCC(C)OC(C)=O` (stereo not given), “inactive”; with `COc1ccc(C(=O)Nc2nc3ccccc3c(NCc3ccccc3)c2C#N)cc1`, “inactive”.
As for `CCCC(=O)Nc1ccc(O)c(C(C)=O)c1`, the Potency result is “inactive”.
The same measure, in the same setting: with `O=C(Nc1ccccc1)c1ccccc1O` the entry was “inactive”; with `COc1cccc(N(C)C(=S)Oc2ccc3c(c2)CCCC3)n1`, “inactive”.
The same measure, in the same setting: then `c1cc(CCCc2ccncc2)ccn1`, with “inactive”; and `CCOC(=O)NCCOc1ccc(Oc2ccccc2)cc1`, with “inactive”; and `CCOc1ccc(O)cc1`, with “inactive”.
On the same count and under the same terms, with `C=CC(=O)OCCOc1ccccc1` the entry was “inactive”.
For `O=C(NCCO[N+](=O)[O-])c1cccnc1`, the Potency result was “inactive”.
`Brc1c2ccccc2c(Br)c2ccccc12`: the cytotoxicity is 5.32% [at 6.97 µM] (inactive).
Take `CCC(C)O` (stereo not given): the Potency result is “inactive”.
Same read-out and setting: with `O=[N+]([O-])c1ccc(NCCO)c(OCCO)c1` the entry was “inactive”; with `CN(C)CCN(Cc1ccccc1)c1ccccn1`, “inactive”.
On the same count and under the same terms, then `O=C(c1ccc(F)cc1)C1CCN(CCn2c(=S)[nH]c3ccccc3c2=O)CC1`, with “inactive”; and `CCNc1cc(O)ccc1C`, with “inactive”; and `O=P(O)(OCc1ccccc1)OCc1ccccc1`, with “inactive”.
Same read-out and setting: then `NS(=O)(=O)c1ccc(N2CCCCS2(=O)=O)cc1`, with “inactive”.
With `CCO[Si](CCCCl)(OCC)OCC`, the Potency entry is “inactive”.
On to `CC(=O)c1ccc2c(c1)N(CCCN1CCC(CCO)CC1)c1ccccc1S2`, for which the Potency entry is “inactive”.
The same measure, in the same setting: then `O=C1c2ccccc2S(=O)(=O)N1CCCCN1CCN(c2ncccn2)CC1`, with “inactive”; and `CNCCCN1c2ccccc2CCc2ccccc21`, with “inactive”; and `O=C1[C@H]2CCCC[C@H]2C(=O)N1CCCCN1CCN(c2nsc3ccccc23)CC1`, with “inactive”.
On the same count and under the same terms, then `CCCCCCCCCCCc1ccccc1`, with “inactive”.
On the same count and under the same terms, then `COC(=O)C1=C(C)NC(COC(N)=O)=C(C(=O)OC(C)C)C1c1cccc(Cl)c1Cl` (stereo not given), with “inactive”.
